# PubChem BioAssay AID463165 (Johns Hopkins Ion Channel Center, 2010)
# Among all 310,000 compounds or so, about 1,400 (0.45%) were called active.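 Rule for the calls: active = B-score, a plate-corrected calcium signal, over three deviations above library mean, with baseline fluorescence within five deviations of library mean; inactive = the rest.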 The entries come from a sample that favours actives as a whole.
# Target: Regulator of G-protein signaling 4 (Homo sapiens) (UniProt P49798)
# Assay: RGS4 inhibitors, primary screen, cell-based, HEK293 M3R inducible RGS4, calcium flux (AID 463165);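 note: RGS4 expression induced by doxycycline in cells with stable M3 receptor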;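 for B-score: B-score is computed from the integrated fluorescence ratio over baseline after carbachol; higher B-score means a larger calcium signal and so more RGS4 inhibition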
# Conditions: Fluo-4 calcium flux, at 10 µM, triggered by carbachol at its EC20; stronger effect = higher value
# Chain of Regulator of G-protein signaling 4 (Homo sapiens) (P49798 whole entry, looked up): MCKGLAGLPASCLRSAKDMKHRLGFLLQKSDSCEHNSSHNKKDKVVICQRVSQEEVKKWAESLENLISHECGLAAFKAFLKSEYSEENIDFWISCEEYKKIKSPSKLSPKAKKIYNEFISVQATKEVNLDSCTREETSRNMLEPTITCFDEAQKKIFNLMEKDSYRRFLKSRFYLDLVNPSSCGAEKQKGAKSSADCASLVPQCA
row,SMILES,B-score
1,C=CCSc1nc(N)cc(=O)[nH]1,inactive
2,Cc1nc(-c2ccccc2)sc1C(=O)/C=C/N(C)C,inactive
3,O=C1/C(=C\c2cccnc2)CN(Cc2ccccc2)C/C1=C\c1cccnc1,20.8 (active)
4,Cc1ccc(N(C(=O)c2ccc(S(=O)(=O)N(C)C)cc2)C2C=CS(=O)(=O)C2)cc1 (configuration not stated),inactive
5,Cc1ccccc1CN1CCC(C(=O)Nc2ccc(Oc3cccnc3)cc2)CC1,inactive
6,O=C1N/C(=N\N=C\c2ccco2)SC1Cc1ccc(F)cc1 (configuration not stated),inactive
7,CC(C)=CCCC1(C)C=Cc2c(ccc3c2[nH]c2cc(O)c(C)cc23)O1 (configuration not stated),inactive
8,O=c1c(-c2cccc(Cl)c2)c[nH]n1-c1ccccc1,inactive
9,Nc1nc(Nc2ccccc2F)nc(NC2CCCCC2)c1[N+](=O)[O-],inactive
10,O=C(O)C1C2C=CC(O2)C1C(=O)NCCc1cccc(Cl)c1 (configuration not stated),inactive
11,CC(OC(=O)CCc1nc(=O)c2ccccc2n1C)C(=O)NCc1ccc2c(c1)OCO2 (configuration not stated),inactive
12,O=C(c1n[nH]c2c1CCC2)N1CCCC(Nc2cccc(F)c2)C1 (configuration not stated),inactive
13,Cc1cc(-c2n[nH]c(=S)n2/N=C/C(Br)=C/c2ccccc2)n[nH]1,7.31 (active)
14,Cc1cccc(OCCCC(=O)Nc2ccc(S(=O)(=O)N3CCCC3)cc2)c1,inactive
15,Nc1cccc(-c2cc(-c3ccccc3)nc(-c3cccc(N)c3)n2)c1,5.75 (active)
16,CS(=O)(=O)N(CC(O)Cn1c2ccccc2c2ccccc21)c1cccc2ccccc12 (configuration not stated),7.61 (active)
17,CCCN(CCc1ccccc1)C1CCc2c(O)cccc2C1 (configuration not stated),inactive
18,CCOc1ccc(OCC)c(NC(=O)CCS(=O)(=O)c2ccc(C)cc2)c1,inactive
19,CCCCN1C(=S)NC[C@@H]1C(C)CC (some centres not stated),inactive
20,O=C(CN1CCC(O)(c2ccccc2)CC1)Nc1ccc2c(c1)OCCO2,inactive
21,O=C(C1CCC(=O)N(C2CC2)C1)N1CCN(c2ccc(Cl)cc2)CC1 (configuration not stated),inactive
22,CS/C(=C\[N+](=O)[O-])Nc1ccc(C)cc1,inactive
23,COc1cc(Br)cc(/C=N/c2ncn[nH]2)c1O,5.03 (active)

row,SMILES,B-score
1,O=S(=O)(Cc1cc(Sc2ccccc2)nc(-c2ccccc2)n1)c1ccccc1,inactive
2,O=C(NCc1ccc(F)cc1)C1CCC(CNc2c(N3CCOCC3)c(=O)c2=O)CC1 (configuration not stated),inactive
3,Cc1cc(N2CCOCC2)nc(-c2ccc(Br)cc2)n1,inactive
4,COc1cc2c(cc1O)C(SC)=NC(C)(C)C2,15.1 (active)
5,CN(c1ccccc1)S(=O)(=O)c1cc(C(=O)Nc2nc3ccccc3[nH]2)ccc1Cl,inactive
6,O=C(c1cccnc1)N(c1cc2sc(=O)oc2c2ccccc12)S(=O)(=O)c1ccccc1,inactive
7,C(=N\N1CCN(c2ccccn2)CC1)/C1=C(N2CCOCC2)C(=C/c2ccccc2)/CC1,inactive
8,O=C(CN1CCN(S(=O)(=O)c2ccc3ccccc3c2)CC1)NC(=O)NC1CCCCC1,inactive
9,Cc1ccc(CN2CCN(Cc3cccc(C)n3)CC2CCO)cc1 (configuration not stated),inactive
10,CCCN(CCC)S(=O)(=O)c1ccc(C(=O)N2CC3CCC(CC3)C2)cc1,inactive
11,COc1ccc(Oc2cn[nH]c2-c2ccc(OC)cc2O)cc1,inactive
12,COc1cc2c(cc1OC)C(/C=C/c1ccco1)=NCC2,inactive
13,CCOC1CS(=O)(=O)CC1OCC (configuration not stated),inactive
14,COc1ccccc1N1CCN(S(=O)(=O)CCNC(=O)c2ccc(OC(C)C)cc2)CC1,inactive
15,CCc1nnc(NS(=O)(=O)c2ccc(NC(=S)NC(=O)/C=C/c3cccs3)cc2)s1,inactive
16,Cc1csc(NC(=O)C2=COCCO2)n1,inactive
17,CNc1nc(Nc2ccc(C)c(Cl)c2)nc(N)c1[N+](=O)[O-],12.7 (active)
18,CC(=O)Nc1ccc(S(=O)(=O)Nc2nc(-c3ccc(C(C)(C)C)cc3)cs2)cc1,5.98 (active)
19,Cc1ccc(/C=N/NC(=O)CSc2ccccn2)o1,inactive
20,O=C(/C=C/c1ccc(Cl)c([N+](=O)[O-])c1)c1cccnc1,11 (active)
21,Cc1ccc2nc(-c3ccc(NC(=O)CN(C)S(=O)(=O)c4ccccc4)cc3)sc2c1,inactive
22,CCOc1ccc(/C=N/NC(=O)C(C)Sc2ccccn2)cc1OCC (configuration not stated),inactive
23,CC(=O)Nc1ccc(S(=O)(=O)Nc2cccc(NC(=O)C(C)(C)C)c2)cc1,inactive

row,SMILES,B-score
1,COC(=O)N/N=C/c1cn(CCCOc2ccc(C)cc2)c2ccccc12,inactive
2,O=C1NC(c2ccc(-c3ccccc3[N+](=O)[O-])o2)C(C(=O)c2ccc(Cl)cc2)C(O)(C(F)(F)F)N1 (configuration not stated),8.35 (active)
3,S=c1[nH]nc(-c2cc(-c3ccccc3)n[nH]2)n1/N=C/c1c2ccccc2cc2ccccc12,inactive
4,O=C1C(=O)N(c2ccccc2)c2ccccc21,inactive
5,O=C(Oc1c(-c2ccco2)oc2ccccc2c1=O)c1cccnc1,inactive
6,CNc1nc(-c2ccccc2)cc(-c2ccccc2)n1,inactive
7,CCCCOC(=O)CNc1nnc(SCC(=O)OCC)[nH]c1=O,26.4 (active)
8,C=CCNc1nc(N)c([N+](=O)[O-])c(NC2CCCCC2)n1,7.68 (active)
9,O=C(Nc1ccccc1)OCc1cn(-c2ccc(Cl)cc2)nn1,inactive
10,COc1cc(/C=N/NC(=O)c2cccnc2)ccc1OC(=O)c1cccc(Br)c1,inactive
11,COc1ccc(C)cc1NC(=O)CSc1nnc2ccc(-c3ccccn3)nn12,inactive
12,C[C@H](NC(=O)c1nc[nH]c1C(=O)NCC(=O)OC(C)(C)C)C(=O)OCc1ccccc1,inactive
13,O=C(Nc1ccccc1)C1CCN(C(=O)c2ccc(Br)cc2)CC1,inactive
14,O=C(CN1C(=O)NC2(CCCCCC2)C1=O)NCc1cccs1,inactive
15,CCCCN1C(=O)CC(N2CCOCC2)C1=O (configuration not stated),inactive
16,O=C(NC(=S)Nc1ccc(S(=O)(=O)N2CCOCC2)cc1)c1ccccc1[N+](=O)[O-],inactive
17,CC(CO)N1CCS(=O)(=O)CC1 (configuration not stated),inactive
18,CONc1nc2nonc2nc1NOC,inactive
19,COc1cc2c(cc1OC)C(C(C)C)=NC(C)(C)C2,inactive
20,COC(=O)c1cn(CC(=O)NCc2cccs2)c2ccccc12,inactive
21,COc1ccc(N2CCN(C(=O)COC(=O)c3cccc(S(=O)(=O)Nc4ccccc4OC)c3)CC2)cc1,inactive
